# Experimental data published in PubChem BioAssay AID493191 (Broad Institute, 2011).
# Hit rate of the full screen: of about 1,300 compounds, about 330 (25%) were called active. A selection follows. Potency and affinity values are given separately. Unmarked numbers belong to inactive results. No rule for the calls is given here.
# Assay: MALME3 melanoma cell viability loss, dose response, orthogonal assay for MITF inhibitor project, CellTiter-Glo, cherry-picked (AID 493191)
# Settings: CellTiter-Glo luminescence, 24 h; series mostly up to 35 µM; activity change, negative = inhibition: at the top concentration
row,SMILES,"activity change, negative = inhibition"
1,C=CCC(Nc1ccccc1)C12C=CC(O1)C(C(=O)OC)=C2C(=O)OC (configuration not stated),-24.4%
2,Cc1ccc(C)c(-n2c3nc(=O)[nH]c(=O)c-3cc3cc([N+](=O)[O-])ccc32)c1,11.9%
3,COc1ccc(C2C(C#N)=C(N)Oc3c2oc(CO)cc3=O)cc1 (configuration not stated),-3.32%
4,Cc1ccc(NC(=O)Cc2noc3ccccc23)cc1,-4.89%
5,COc1ccccc1C(=O)Nc1nc(-c2ccc(S(=O)(=O)N3CCOCC3)cc2)cs1,-15.5%
6,Cc1cnc(NC(=O)c2nn(C)cc2[N+](=O)[O-])s1,16.6%
7,O=C(O)c1cccc(N/N=C/c2cccs2)c1,4.16%
8,Cc1cc(C(=O)Nc2ccc([N+](=O)[O-])cn2)cs1,7.3%
9,O=C(N/N=C/c1cc([N+](=O)[O-])ccc1N1CCNCC1)c1ccc([N+](=O)[O-])cc1,-44.9%
10,O=C(O)c1cccc(N/N=C/c2ccc(OC(F)(F)F)cc2)c1,3.69%
11,c1cnc(SCCOc2ccc3c(c2)CCC3)nc1,0.3%
12,Cn1nnnc1Sc1ncnc2scc(-c3cccc(F)c3)c12,-8.39%
13,CC1CCCCC1NC(=O)/C(C#N)=C/c1ccccc1F (configuration not stated),-36.7%
14,COc1cccc(NC(=O)c2cnn(-c3ccccc3)c2C)c1,-7.95%
15,CCOc1ccc(NC(=O)c2ccc3snnc3c2)cc1,-0.985%
16,CCOc1ccc(-c2noc(CCC(=O)O)n2)cc1,6.15%
17,Cc1nc(NC(=O)/C=C/c2ccccc2)n[nH]1,-19.5%
18,O=C(Nc1ccc(Cl)cc1)OCc1ccccn1,-5.39%
19,O=C(Nc1ccc2ncccc2c1)c1ccccc1Br,4.58%
20,O=C(Nc1ccc(N2CCOCC2)cc1)c1cnsn1,-6.28%
21,O=C(CCCCl)NC(=S)Nc1ccc(N2CCOCC2)cc1,-1.17%
22,COc1ccc(C(=O)Nc2ccc3ccccc3c2)cc1OC,-2.8%
23,O=C(Nc1ccc2c(c1)OCCO2)c1coc2ccccc2c1=O,0.549%
24,Brc1cccc(/C=N/Nc2nn[nH]n2)c1,-7.17%

row,SMILES,"activity change, negative = inhibition"
1,CCN(CC)CC(=O)Nc1scc2c1c(=O)oc1ccccc12,10.3%
2,Cc1ccc(Nc2nnc(-c3ccccc3N)o2)cc1C,6.17%
3,C=CCOc1ccc(/C=C/C(C)=N\O)cc1,-2.54%
4,O=C(c1cc2ccccc2oc1=O)N(Cc1ccccc1)C1CCS(=O)(=O)C1 (configuration not stated),3.46%
5,COc1ccc(C(=O)NCC(=O)c2ccccc2)cc1,-1.09%
6,NCCN1C(=O)S/C(=C\c2ccc3c(c2)OCO3)C1=O,-23.1%
7,CC(C)S(=O)(=O)c1csc(C(=O)Nc2ccc(F)cc2)c1N,-5.06%
8,O=C(NCc1ccc2c(c1)OCO2)c1cc(=O)[nH]c2ccccc12,3.43%
9,CN(C)c1ccc(NC(=S)c2ccccn2)cc1,-23.9%
10,N/C(=N\OC(=O)c1ccc(Cl)cc1Cl)c1ccncc1,1.53%
11,Cc1ccc(-n2nnnc2Sc2nc([N+](=O)[O-])nn2C)c(C)c1,-5.23%
12,Cc1ccc(-n2cc(CNCCCn3cccn3)c(-c3cccc(C)c3)n2)cc1,-48%
13,C=C1C(=O)O[C@@]23[C@H]1CC[C@@H](C)[C@@H]2CC[C@@]1(C)O[C@@H]31,5.34%
14,Cc1ccc(C2CC(C(F)(F)F)n3nc(C(=O)NCc4c(C)nn(C)c4C)c(Cl)c3N2)cc1 (configuration not stated),-6.98%
15,Cn1c(/C=C/c2ccc(Cl)cc2)nc2ccccc2c1=O,3.09%
16,COc1cccc(-c2csc3ncnc(Sc4nnnn4C)c23)c1,-4.63%
17,Cc1ccc(-c2noc(CN3CCCCC3)n2)cc1,3.33%
18,C=CCn1cccc(C(=O)Nc2ccc(C)c(Cl)c2)c1=O,-0.506%
19,O=C(Nc1ccc(N2CCOCC2)c(Cl)c1)c1cccc(F)c1,-0.402%
20,Cc1ccc2nc(NC(=O)CSCC(=O)OCC(=O)c3ccccc3)sc2c1,2.77%
21,O=C(O)c1ccc(N/N=C/c2ccc3nccnc3c2)cc1,-31.8%
22,Clc1nccnc1N/N=C/c1ccc(Br)cc1,-22.2%
23,CCSC1(SCC)N=C(N)C2(C#N)C(c3ccc(F)cc3)C12C#N (configuration not stated),-37.6%
24,O=C(COC(=O)c1ccc[nH]c1=O)Nc1ccc(N2CCCCC2)cc1,-7.21%

row,SMILES,"activity change, negative = inhibition"
1,CCOc1ccc(-c2nnc(-c3cccs3)o2)cc1OCC,10.4%
2,CCOC(=O)C1(Cc2cccc(OC)c2)CCCN(C(=O)CSC)C1 (configuration not stated),9.78%
3,O=C(/C=C\c1ccccc1)NCC(=O)N/N=C/c1ccc(O)cc1O,0.032%
4,O=C(Cc1ccccc1)NCC(=O)N/N=C/c1ccc([N+](=O)[O-])s1,-16.7%
5,Cc1onc(-c2ccccc2)c1C(=O)N/N=C/c1ccc([N+](=O)[O-])s1,-49.8%
6,COc1ccc(NC(C)C(=O)N/N=C/c2ccc([N+](=O)[O-])s2)cc1 (configuration not stated),-67.8%
7,CCOc1ccc(NC(=O)CCC(=O)N/N=C/c2ccc([N+](=O)[O-])s2)cc1,-32.1%
8,N/C(=N\OC(=O)c1cccc(F)c1)c1cccc([N+](=O)[O-])c1,14.9%
9,COc1ccc(-c2csc(N(C)C(=O)c3ccco3)n2)cc1,-12.4%
10,COCCn1c(C)cc(C(=O)COC(=O)c2ccccc2Br)c1C,-0.877%
11,CC(/C=C1\SC(=O)N(CCCC(=O)O)C1=O)=C\c1ccccc1,0.09%
12,CCN(Cc1ccc(OC)c(F)c1)C(=O)CCl,-27.4%
13,c1ccc(OCc2nc3ccccc3[nH]2)cc1,-10.5%
14,N#CC1=C(c2ccccc2)/C(=C/c2ccccc2)OC1=O,-12%
15,COc1cccc2c1C(=O)C=C(C)C2=O,-32.2%
16,Cc1cc(C=C2C(=O)c3ccccc3C2=O)c(C)n1-c1ccccc1,-0.523%
17,O=C(O)c1ccccc1C(=O)Nc1ccc(Oc2cccc3ccccc23)cc1,8.02%
18,Cc1ccc(N2C(=O)c3ccc(N)cc3C2=O)cc1C,1.99%
19,COc1ccc(/C=N/Nc2cc(C)nc(-n3nc(C)cc3C)n2)c(OC)c1,-34.1%
20,O=C1CCC2S/C(=C/Nc3ccc(C(F)(F)F)cc3)C(=O)N12 (configuration not stated),5.58%
21,Cc1nc(C)c(C(=O)N/N=C/c2cc(Br)ccc2O)s1,-24.3%
22,CC(C)C(=O)NC(c1ccco1)c1ccc2cccnc2c1O (configuration not stated),-26.1%
23,C=CCN=C1NN=C(c2ccc3c(c2)OCCO3)CS1,-32.5%
24,C=CCn1c(C)cc(C2=NNC(=NC(C)(C)C)SC2)c1C,-17%

row,SMILES,"activity change, negative = inhibition"
1,COc1ccccc1NC(=O)c1cnc(SCC(=O)NCC2CCCO2)n(C)c1=O (configuration not stated),-12%
2,Cc1nc(Sc2nnnn2C)c2c3c(sc2n1)CCC3,-12.1%
3,COCCNC(=O)/C(C#N)=C/c1cccc(/C=C(\C#N)C(=O)NCCOC)c1,-48.7%
4,CCOCCCNC(=O)/C(C#N)=C/c1ccc(Cl)c([N+](=O)[O-])c1,-26.7%
5,CCCOc1ccc(C(=O)Nc2ccc3c(c2)OCCO3)cc1,-0.116%
6,CC1CCCC(NC(=O)NC(=O)CCl)C1C (configuration not stated),-14.4%
7,CCCc1ccc(-c2ccc(/C=C/C(=O)O)cc2)nc1,-14.1%
8,COc1cc(OC)cc(C(=O)N[C@H](C(=O)Nc2nc3ccccc3[nH]2)C(C)C)c1,-12.2%
9,CCCCNc1nc(=S)n(-c2ccccc2)c(C)c1C(C)=O,-0.88%
10,Cc1cc(Br)ccc1OCc1nc(-c2cccnc2)no1,22.1%
11,CCOC(=O)c1cc(-c2ccc(OC)cc2)n[nH]1,-1.15%
12,CC(=O)COc1ccc2cc(-c3ccccc3)c(=O)oc2c1,5.42%
13,COc1ccc(Cn2c(-c3ccc(C)cc3)c[n+]3ccccc23)cc1,-41.9%
14,CC(=O)N(c1nnc(-c2cccc(C)c2)s1)C1CCCC1,1.3%
15,O=C(Nc1ccc2nc(-c3ccccc3)[nH]c2c1)c1ccco1,-2.15%
16,Cc1cccc(NC(=O)Cc2ccc(Br)cc2)n1,3.14%
17,C/C(=N\NC(=O)Cc1ccc(Cl)cc1)c1ccccn1,-36.5%
18,CC(=NNc1nc2ccccc2o1)c1cc2ccccc2cn1,-27.3%
19,NCCCNc1nc(N)c([N+](=O)[O-])c(NC2CCCCC2)n1,-4.7%
20,CC(=O)c1ccc(N/C=C/C(=O)c2ccc(Br)cc2)cc1,-9.49%
21,COc1ccc(NC(=O)c2scc(S(=O)(=O)C(C)C)c2N)cc1,2.91%
22,C/C(=N\NC(=O)C(c1ccccc1)c1ccccc1)c1ccccn1,-16.6%
23,CCOC(=O)C1(Cc2ccccc2)CCCN(CCCn2cccn2)C1 (configuration not stated),-1.46%
24,CN(C)S(=O)(=O)c1ccc(-c2csc(N/N=C/c3ccco3)n2)cc1,-18%

row,SMILES,"activity change, negative = inhibition"
1,Cc1csc(N/N=C/c2ccc([N+](=O)[O-])cc2)n1,-4.58%
2,COC(=O)c1ccc(/C=C(\C#N)C(=O)NC(C)c2ccccc2)cc1 (configuration not stated),-44.5%
3,COc1ccc(/C=C2\SC(=O)N(CCCC(=O)Nc3cc(Cl)ccc3C(=O)O)C2=O)cc1,2.02%
4,c1cc(CSc2nnc(-c3ccc4c(c3)OCO4)o2)ccn1,-39.7%
5,COc1ccc2c(C)nc(Nc3nc(-c4ccccc4)cc(=O)[nH]3)nc2c1,-29.7%
6,O=C(Nc1cc2c(cc1Cl)OCCO2)c1ccco1,2.69%
7,Nc1nnnn1/N=C/C(Br)=C/c1ccccc1,-24.4%
8,Cc1cc(C)nc(S/C=C/C(=O)c2ccccc2F)n1,-27.5%
9,Cn1nc([N+](=O)[O-])nc1S(C)(=O)=O,-9.21%
10,CN(C)c1ccc(CNc2ccccn2)cc1,-1.21%
11,COC(=O)c1ccc(/C=N/Nc2nc(C)c(C)s2)cc1,-12.1%
12,O=C(CCNc1ccccc1)c1ccc2c(c1)OCO2,7.65%
13,CC1=NOC(=O)/C1=C\c1ccc(-c2cccc(Cl)c2)o1,-12.7%
14,CCC1CCCCN1CCCNC(=O)c1cn(CC)c2ccc(S(=O)(=O)N(C)C3CCCCC3)cc2c1=O (configuration not stated),3.17%
15,Cc1c(C(=O)N(CCO)Cc2ccccc2)oc2c(F)cccc12,-4.4%
16,COc1ccc(NC(=O)C2COc3ccccc3O2)cc1 (configuration not stated),4.91%
17,COc1cc2ccccc2cc1C(=O)Nc1ccc(N2CCN(C)CC2)cc1,-5.36%
18,O=C(O)CSCC(=O)Nc1ccc(C2CCCCC2)cc1,-15.5%
19,CC(C)OC(=O)CSc1nc2cc3c(cc2cc1C#N)OCO3,-0.146%
20,Cc1nn(-c2ccccc2Cl)c(Cl)c1/C=N/Nc1cccc(C(=O)O)c1,-4.55%
21,N#Cc1cc2c(nc1SC1CC(=O)N(c3ccccc3)C1=O)CCC2 (configuration not stated),-6.38%
